Test results as given in PubChem BioAssay (NCATS).
The source made the active and inactive calls. Unless noted, calls come from the whole dose curve.

Columns and labels:
[1] = molecular target: Estrogen receptor (Homo sapiens) (UniProt P03372); experiment: qHTS assay for small molecule agonists of estrogen receptor alpha signaling (AID 588514);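 note: 0% = vehicle only and 100% = reference agonist; nearly all actives have a fitted effect of over 70% in size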
In short: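 EC50 and efficacy came from Hill fits of beta-lactamase reporter signal (CCF4 dye, 2 h at room temperature) scaled between DMSO and 20 nM 17-beta-estradiol. Agonist mode: HEK293 ER-alpha-UAS-bla cells in charcoal/dextran-stripped serum medium, 18 h compound exposure at 37 C.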

[2] = molecular target: Vitamin D3 receptor (Homo sapiens) (UniProt P11473); experiment: qHTS assay for small molecule antagonists of vitamin D receptor signaling (AID 588541);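 note: receptor activated by calcitriol during compound treatment; series mostly up to about 77 µM; % is set by controls: 0 for no effect and ±100 for the full control effect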
In short: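 VDR-UAS-bla HEK293T cells (2000/well, 2% charcoal-stripped FBS) were treated with titrated compounds plus 1-alpha,25-dihydroxyvitamin D3 (50 nM or 3 nM final) for 16 h at 37 C. CCF4 beta-lactamase fluorescence was read; Hill fits gave IC50.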

[3] = molecular target: Vitamin D3 receptor (Homo sapiens) (UniProt P11473); experiment: qHTS assay for small molecule agonists of vitamin D receptor signaling (AID 588543);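 note: 0% = DMSO basal and 100% = reference agonist control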
In short: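 β-lactamase reporter, VDR-UAS-bla HEK293T, agonist mode. Cells plated 5 h at 37 °C, compound titration 16 h at 37 °C, CCF4 dye 2 h RT, ratio 460/530 nm. Hill fit → EC50, efficacy vs 50 nM 1α,25-(OH)2D3.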

[4] = molecular target: Thyroid hormone receptor beta (Homo sapiens) (UniProt P10828); experiment: qHTS assay for small molecule agonists of thyroid hormone receptor beta signaling (AID 588545);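 note: 0% = DMSO only and 100% = 10 nM T3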
In short: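 Efficacy and EC50 values derive from Hill fits of qHTS titration data, normalized to 10 nM T3 and DMSO-only wells. HEK 293 reporter cells were stimulated for 18 hrs at 37 C, with beta-lactamase activity measured by CCF4 fluorescence.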

[5] = qHTS assay for small molecule activators of the p53 signaling pathway (AID 651743; active = well fitted activation curve with a large enough effect in the signal ratio, not every such curve was filed as active; inconclusive = small, poorly fitted or top-dose-only effect, or a change in a side signal; the % refers to the signal ratio; note: series mostly up to about 92 µM; % of control where 0% means no effect); conditions: HCT-116 p53RE-bla, beta-lactamase FRET ratio, 16 h; activation: stronger effect = higher value
In short: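 Agonist-mode quantitative HTS in HCT-116 cells carrying a p53-response-element beta-lactamase reporter; 16 h compound treatment at 37 C, then FRET substrate loading for 2 h at room temperature and fluorescence read.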

[6] = qHTS assay for small molecule activators of the nuclear factor-kappa B (NF-kB) signaling pathway (AID 651749; active = well fitted activation curve with a large enough effect in the signal ratio; inconclusive = small, poorly fitted or top-dose-only effect, or a change in a side signal; the % refers to the signal ratio; note: series mostly up to about 77 µM; % of control where 0% means no effect); conditions: NF-kB-bla ME-180 cells, beta-lactamase FRET ratio, 16 h; activation: stronger effect = higher value
In short: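 Human ME-180 cervical cells with an NF-kB-bla construct; compounds added via 23 nL pin transfer, DMSO as vehicle; incubation 16 hr. Reporter activity measured by FRET disruption.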

[7] = qHTS assay for environmental chemicals that activate the Aryl hydrocarbon Receptor (AhR) signaling pathway (AID 651777; active = well fitted curve in the direction sought with a large enough effect; inconclusive = small, poorly fitted or top-dose-only effect, or another doubt; inactive = no such curve, though single readings can be large; an effect the other way counts as inactive or inconclusive; note: % of control where 0% means no effect; nearly all actives have a fitted effect of over 15% in size); conditions: 1A2-DRE human hepatoma cells, luciferase, 24 h; activation: stronger effect = higher value
In short: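 Luminescence read-out: One-Glo added for 30 min at RT after 24 hr compound treatment (37 C, 5% CO2) of human hepatoma cells expressing a DRE/CYP1A2 promoter–luciferase reporter; increased signal indicates AhR activation.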

[8] = molecular target: Peroxisome proliferator-activated receptor alpha (Homo sapiens) (UniProt Q07869); experiment: qHTS assay for small molecule agonists of the peroxisome proliferator-activated receptor alpha (PPARalpha) signaling pathway (AID 651778; active = well fitted curve in the direction sought with a large enough effect; inconclusive = small, poorly fitted or top-dose-only effect, or another doubt; inactive = no such curve, though single readings can be large; an effect the other way counts as inactive or inconclusive; note: % of control where 0% means no effect); conditions: PathHunter PPARalpha complementation, chemiluminescence, 6 h; max response: stronger effect = higher value
In short: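 Cells plated at 2,000/well and held overnight at 37 C, 5% CO2, then compound added by pin tool for 6 hr; after PathHunter detection reagent and 60 min at room temperature, chemiluminescence from enzyme complementation was read.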

[9] = qHTS assay for small molecule agonists of the antioxidant response element (ARE) signaling pathway measured by Nrf2-dependant transcriptional activity - cell viability counter screen (AID 720653; active = well fitted curve in the direction sought with a large enough effect in the repeat runs; inconclusive = weak or mixed curves; inactive = no such curve, though single readings can be large; an effect the other way counts as inactive or inconclusive; note: potency is the fitted concentration of half-maximal effect; for max response: % is set by controls: 0 for no effect and ±100 for the full control effect); conditions: ARE-bla HepG2 viability, CellTiter-Glo ATP luminescence, 16 h; max response: stronger effect = lower value
In short: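 ARE-bla HepG2 cells (2,000/well) rested 5 hrs at 37C/5% CO2, then exposed to compounds in DMSO for 16 hrs. Viability was read in the same wells as intracellular ATP by luminescence, 30 min at room temperature after reagent addition.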

[10] = qHTS assay for cell viability of HEK293 cells (AID 743288; active = well fitted curve in the direction sought with a large enough effect; inconclusive = small, poorly fitted or top-dose-only effect, or another doubt; inactive = no such curve, though single readings can be large; an effect the other way counts as inactive or inconclusive; note: nearly all actives have a fitted effect of over 50% in size; note: potency is the fitted concentration of half-maximal effect; for max response: % is set by controls: 0 for no effect and ±100 for the full control effect); conditions: ATP luminescence (CellTiter-Glo), 18 h; max response: stronger effect = lower value
In short: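 ATP luminescence (CellTiter-Glo) reports metabolically competent cell number after parental HEK293 cells, 2,000/well, were treated with DMSO-dissolved compounds for 18 h at 37 C; reagent incubation 30 min, room temperature.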

[11] = qHTS assay for cell viability of the p53RE-bla HCT-116 cell line (AID 743292; active = well fitted curve in the direction sought with a large enough effect; inconclusive = small, poorly fitted or top-dose-only effect, or another doubt; inactive = no such curve, though single readings can be large; an effect the other way counts as inactive or inconclusive; note: % is set by controls: 0 for no effect and ±100 for the full control effect; nearly all actives have a fitted effect of over 55% in size)
In short: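 Luminescent ATP quantitation (CellTiter-Glo) served as the viability read-out; reagent was added after 16 h compound exposure at 37 C and read after 30 min at room temperature. Cells: p53RE-bla HCT-116, 4,000 per well.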

[12] = molecular target: Peroxisome proliferator-activated receptor delta (Homo sapiens) (UniProt Q03181); experiment: qHTS assay for small molecule agonists of peroxisome proliferator-activated receptor delta signaling (AID 588534);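 note: 0% = DMSO basal wells and 100% = positive control agonist at 10 µM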
In short: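 Agonist-mode beta-lactamase reporter readout (CCF4 dye, 2 h at RT) after 18 h at 37 °C exposure to a titration; Hill-equation fitting gave EC50 and maximal response.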

[13] = qHTS assay for small molecule agonists of retinoid X receptor alpha signaling (AID 588544); conditions: HEK293T RXRa-UAS-bla, beta-lactamase reporter, 18 h; 530 nm emission;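 for activation: 0% = DMSO basal wells and 100% = reference agonist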
[14] = molecular target: Retinoic acid receptor RXR-alpha (Homo sapiens) (UniProt P19793); experiment: as above
[15] = qHTS assay for small molecule antagonists of retinoid X receptor alpha signaling (AID 588546; active = well fitted inhibition curve with a large enough effect in the signal ratio, with a control signal flat, not every such curve was filed as active; inconclusive = small, poorly fitted or top-dose-only effect, or effect the other way, or a change in a side signal; inactive = no such curve, though single readings can be large or run the other way; the % refers to the signal ratio;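 note: cells stimulated with 9-cis-retinoic acid as agonist; % is set by controls: 0 for no effect and ±100 for the full control effect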); conditions: HEK293T RXRa-UAS-bla, beta-lactamase ratio, antagonist mode; measured here: W530 green channel, cytotoxicity proxy
In short: (§1)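 Beta-lactamase reporter inhibition, read as CCF4 fluorescence ratio (ex 405, em 460/530 nm) after 2 h at RT. HEK293T UAS-bla cells, 2500/well, were stimulated with 9-cis-RA at 500 or 100 nM final alongside test compound for 18 h at 37 C.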

[16] = molecular target: Retinoic acid receptor RXR-alpha (Homo sapiens) (UniProt P19793); experiment: as above; conditions: HEK293T RXRa-UAS-bla, beta-lactamase ratio, antagonist mode
In short: as §1

[17] = molecular target: Nuclear receptor subfamily 1 group I member 2 (Rattus norvegicus) (UniProt Q9R1A7); experiment: qHTS assay for small molecule activators of the rat pregnane X receptor (rPXR) signaling pathway (AID 651751; call rule not given here; note: 0% is about no effect); conditions: rPXR reporter cells, luciferase (One-Glo), 24 h
[18] = molecular target: Peroxisome proliferator-activated receptor gamma (Homo sapiens) (UniProt P37231); experiment: qHTS assay for small molecule agonists of peroxisome proliferator-activated receptor gamma signaling (AID 588536; active = well fitted curve in the direction sought with a large enough effect in the signal ratio, with a control signal flat, not every such curve was filed as active; inconclusive = small, poorly fitted or top-dose-only effect, or effect the other way, or a change in a side signal; inactive = no such curve, though single readings can be large or run the other way; the % refers to the signal ratio;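 note: 0% = DMSO basal wells and 100% = rosiglitazone at 2 µM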)
In short: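 Compound treatment: 16 h, 37 C, HEK293 GeneBLAzer cells. Detection: CCF4, 2 h RT. Values: Hill-fit EC50, efficacy as % of 2 uM rosiglitazone.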

[19] = qHTS assay for small molecule agonists of the antioxidant response element (ARE) signaling pathway measured by Nrf2-dependant transcriptional activity (AID 720636; active = well fitted curve in the direction sought with a large enough effect in the repeat runs; inconclusive = weak or mixed curves; inactive = no such curve, though single readings can be large; an effect the other way counts as inactive or inconclusive;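 note: HepG2 cells with an ARE-driven luciferase reporter; % of control where 0% means no effect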)
In short: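 HepG2 ARE-luc reporter line, 1% dialyzed FBS; 6 hr attachment at 37 C, compound pinned in, 16 hr at 37 C/5% CO2; ONE-Glo, 30 min RT, luminescence read.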

[20] = molecular target: Estrogen receptor (Homo sapiens) (UniProt P03372); experiment: qHTS assay for small molecule antagonists of estrogen receptor alpha signaling (AID 588513; active = well fitted curve in the direction sought with a large enough effect in the signal ratio, with a control signal flat, not every such curve was filed as active; inconclusive = small, poorly fitted or top-dose-only effect, or effect the other way, or a change in a side signal; inactive = no such curve, though single readings can be large or run the other way; the % refers to the signal ratio; note: potency is the fitted concentration of half-maximal effect)
In short: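 Beta-lactamase reporter, antagonist mode, HEK 293 GripTite cells; 0.5nM E2 stimulus, 18 h, 37 C; CCF4 dye 2 h RT; fluorescence. IC50 and efficacy from Hill fits, normalized to E2 and DMSO.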

Sequence of Thyroid hormone receptor beta (Homo sapiens) (P10828 whole entry, looked up): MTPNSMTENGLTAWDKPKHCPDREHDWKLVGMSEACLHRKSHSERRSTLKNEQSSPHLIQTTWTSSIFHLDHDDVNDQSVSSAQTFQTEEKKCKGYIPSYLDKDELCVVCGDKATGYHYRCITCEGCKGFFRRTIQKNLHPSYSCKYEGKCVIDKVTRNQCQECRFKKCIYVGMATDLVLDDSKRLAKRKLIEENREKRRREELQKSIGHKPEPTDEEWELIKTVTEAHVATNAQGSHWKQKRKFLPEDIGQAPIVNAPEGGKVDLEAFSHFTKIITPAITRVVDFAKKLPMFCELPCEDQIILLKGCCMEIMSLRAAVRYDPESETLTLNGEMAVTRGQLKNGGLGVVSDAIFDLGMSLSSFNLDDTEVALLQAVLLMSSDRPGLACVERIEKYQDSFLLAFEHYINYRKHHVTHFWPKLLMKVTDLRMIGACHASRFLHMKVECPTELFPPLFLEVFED
Sequence of Peroxisome proliferator-activated receptor gamma (Homo sapiens) (P37231 whole entry, looked up): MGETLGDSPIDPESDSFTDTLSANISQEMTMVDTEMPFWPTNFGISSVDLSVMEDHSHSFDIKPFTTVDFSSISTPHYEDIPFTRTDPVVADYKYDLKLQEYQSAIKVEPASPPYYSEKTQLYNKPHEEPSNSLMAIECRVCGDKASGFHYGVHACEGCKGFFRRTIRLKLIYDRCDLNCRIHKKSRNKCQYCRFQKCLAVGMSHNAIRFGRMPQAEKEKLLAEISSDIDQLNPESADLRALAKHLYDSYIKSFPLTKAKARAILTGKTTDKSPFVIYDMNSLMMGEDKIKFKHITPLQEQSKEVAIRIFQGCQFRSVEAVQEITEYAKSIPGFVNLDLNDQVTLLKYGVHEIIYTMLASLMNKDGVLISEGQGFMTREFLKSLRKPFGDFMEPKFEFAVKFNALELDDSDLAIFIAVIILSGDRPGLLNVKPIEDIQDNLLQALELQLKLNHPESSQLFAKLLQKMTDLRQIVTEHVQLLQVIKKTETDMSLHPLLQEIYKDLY
Sequence of Retinoic acid receptor RXR-alpha (Homo sapiens) (P19793 whole entry, looked up): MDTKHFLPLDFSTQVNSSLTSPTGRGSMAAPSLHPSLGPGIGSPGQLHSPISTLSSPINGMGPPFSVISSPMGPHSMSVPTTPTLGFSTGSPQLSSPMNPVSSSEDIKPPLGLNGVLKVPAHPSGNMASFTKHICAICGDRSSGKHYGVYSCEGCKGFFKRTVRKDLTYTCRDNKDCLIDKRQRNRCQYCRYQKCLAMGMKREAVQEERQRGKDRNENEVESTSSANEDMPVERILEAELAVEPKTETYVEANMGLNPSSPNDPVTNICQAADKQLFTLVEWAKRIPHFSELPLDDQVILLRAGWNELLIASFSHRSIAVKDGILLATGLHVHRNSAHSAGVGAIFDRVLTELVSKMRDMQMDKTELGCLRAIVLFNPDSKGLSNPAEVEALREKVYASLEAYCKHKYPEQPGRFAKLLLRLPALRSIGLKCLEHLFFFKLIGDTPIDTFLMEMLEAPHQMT
Sequence of Estrogen receptor (Homo sapiens) (P03372 whole entry, looked up): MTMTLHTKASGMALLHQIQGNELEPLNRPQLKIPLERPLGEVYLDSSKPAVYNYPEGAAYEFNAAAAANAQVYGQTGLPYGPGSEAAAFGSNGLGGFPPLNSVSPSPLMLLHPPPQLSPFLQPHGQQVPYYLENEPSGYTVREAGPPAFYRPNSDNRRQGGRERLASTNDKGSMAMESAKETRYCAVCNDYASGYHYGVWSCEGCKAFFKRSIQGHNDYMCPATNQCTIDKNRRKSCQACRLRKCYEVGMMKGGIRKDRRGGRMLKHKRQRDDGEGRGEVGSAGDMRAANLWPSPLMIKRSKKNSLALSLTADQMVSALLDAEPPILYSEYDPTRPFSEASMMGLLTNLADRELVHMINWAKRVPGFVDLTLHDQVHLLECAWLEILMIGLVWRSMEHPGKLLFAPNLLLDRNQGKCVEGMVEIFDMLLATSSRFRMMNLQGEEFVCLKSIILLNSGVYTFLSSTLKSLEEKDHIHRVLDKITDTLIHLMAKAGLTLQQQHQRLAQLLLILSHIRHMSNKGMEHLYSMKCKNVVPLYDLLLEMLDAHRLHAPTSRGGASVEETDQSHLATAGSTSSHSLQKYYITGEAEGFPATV
Sequence of Peroxisome proliferator-activated receptor alpha (Homo sapiens) (Q07869 whole entry, looked up): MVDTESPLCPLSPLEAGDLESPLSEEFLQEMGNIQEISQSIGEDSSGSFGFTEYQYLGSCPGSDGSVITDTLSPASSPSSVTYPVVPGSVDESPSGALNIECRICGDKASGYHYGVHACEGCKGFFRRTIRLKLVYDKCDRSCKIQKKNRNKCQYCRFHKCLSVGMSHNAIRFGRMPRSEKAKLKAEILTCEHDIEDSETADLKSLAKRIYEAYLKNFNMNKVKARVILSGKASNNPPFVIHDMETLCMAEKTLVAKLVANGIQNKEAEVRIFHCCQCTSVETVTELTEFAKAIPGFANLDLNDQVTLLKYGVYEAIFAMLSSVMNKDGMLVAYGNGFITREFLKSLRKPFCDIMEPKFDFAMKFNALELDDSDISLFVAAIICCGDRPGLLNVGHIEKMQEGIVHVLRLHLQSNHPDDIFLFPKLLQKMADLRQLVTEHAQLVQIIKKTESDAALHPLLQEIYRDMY
Sequence of Vitamin D3 receptor (Homo sapiens) (P11473 whole entry, looked up): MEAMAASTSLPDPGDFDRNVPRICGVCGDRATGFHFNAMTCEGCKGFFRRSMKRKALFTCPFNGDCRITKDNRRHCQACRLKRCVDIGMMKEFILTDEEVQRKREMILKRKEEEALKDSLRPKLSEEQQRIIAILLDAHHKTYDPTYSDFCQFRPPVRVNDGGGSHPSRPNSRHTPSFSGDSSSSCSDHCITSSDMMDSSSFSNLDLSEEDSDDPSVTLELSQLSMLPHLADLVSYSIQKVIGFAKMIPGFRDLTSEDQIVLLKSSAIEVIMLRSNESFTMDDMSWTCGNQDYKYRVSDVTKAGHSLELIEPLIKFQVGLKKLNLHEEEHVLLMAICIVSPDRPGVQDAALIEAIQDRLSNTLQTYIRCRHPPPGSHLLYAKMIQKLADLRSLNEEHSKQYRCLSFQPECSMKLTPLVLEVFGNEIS
Sequence of Nuclear receptor subfamily 1 group I member 2 (Rattus norvegicus) (Q9R1A7 whole entry, looked up): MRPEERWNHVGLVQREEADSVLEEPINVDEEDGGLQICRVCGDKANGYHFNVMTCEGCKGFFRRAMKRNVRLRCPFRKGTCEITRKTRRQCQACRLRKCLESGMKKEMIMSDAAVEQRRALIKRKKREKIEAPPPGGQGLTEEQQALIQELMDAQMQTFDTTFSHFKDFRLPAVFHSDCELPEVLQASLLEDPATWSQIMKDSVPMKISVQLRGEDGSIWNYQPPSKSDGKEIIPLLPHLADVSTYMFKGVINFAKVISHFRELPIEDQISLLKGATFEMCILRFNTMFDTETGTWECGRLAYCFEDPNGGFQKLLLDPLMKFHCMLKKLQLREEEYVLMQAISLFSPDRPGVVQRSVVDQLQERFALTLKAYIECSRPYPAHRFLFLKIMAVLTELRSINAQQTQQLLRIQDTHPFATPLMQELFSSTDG
Sequence of Peroxisome proliferator-activated receptor delta (Homo sapiens) (Q03181 whole entry, looked up): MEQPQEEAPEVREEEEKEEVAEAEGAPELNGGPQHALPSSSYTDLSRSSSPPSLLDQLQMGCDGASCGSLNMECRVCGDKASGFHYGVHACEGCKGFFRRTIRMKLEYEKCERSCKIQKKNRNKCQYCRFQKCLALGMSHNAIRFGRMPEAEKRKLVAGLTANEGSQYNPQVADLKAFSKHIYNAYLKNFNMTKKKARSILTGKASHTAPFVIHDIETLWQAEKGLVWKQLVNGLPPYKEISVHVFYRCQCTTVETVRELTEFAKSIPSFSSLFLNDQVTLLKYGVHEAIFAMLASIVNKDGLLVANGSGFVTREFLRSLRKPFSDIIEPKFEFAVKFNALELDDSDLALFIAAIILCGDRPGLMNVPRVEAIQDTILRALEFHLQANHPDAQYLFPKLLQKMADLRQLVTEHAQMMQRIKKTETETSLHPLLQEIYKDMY

O=C(O)C1(O)c2ccccc2-c2ccc(Cl)cc21 (stereo unspecified)
inactive: Potency [1] | Potency [2] | outcome [3] | Potency [4] | activation [5] 13.8% | activation [6] 3.02% | activation [7] 9.46% | max response [8] 13.5% | max response [9] -16.8% | max response [10] -18.3% | Potency [11]

CC(C)CCCCCCOC(=O)c1ccccc1C(=O)OCCCCCCC(C)C
-8.76%: max response [15]
inactive: Potency [1] | outcome [12] | Potency [2] | outcome [3] | Potency [14] | max response [16] -4.29% | activation [5] 0.433% | activation [6] 2.38% | activation [7] 1.61% | max response [8] -1.61% | max response [9] 0.428% | max response [10] -8.54% | Potency [11] | max response [17] 5.38%
-16.4%: max response [13]

CCNc1nc(Cl)nc(NC(C)(C)C)n1
inactive: Potency [1] | outcome [12] | Potency [18] | Potency [2] | outcome [3] | activation [6] -1.02% | activation [7] 6.82% | max response [8] 0.909% | Potency [19] | max response [9] -4.66% | max response [10] -13.7% | Potency [11] | max response [17] 4.19%

CC(C)Oc1cc(-n2nc(C(C)(C)C)oc2=O)c(Cl)cc1Cl
inactive: Potency [1] | outcome [12] | Potency [2] | outcome [3] | Potency [4] | activation [5] 0.204% | activation [6] 1.16% | activation [7] 0.842% | max response [8] 0.863% | Potency [19] | max response [9] -16% | max response [10] -26.7% | Potency [11]

C=C1CC[C@H](O)C/C1=C/C=C1\CCC[C@]2(C)[C@@H]([C@H](C)CCCC(C)C)CC[C@@H]12
active: Potency [20] 15.8 µM [inconclusive]

CNC(=O)O/N=C/C(C)(C)S(C)(=O)=O
-16.6%: max response [13]
inactive: Potency [1] | Potency [18] | Potency [14] | Potency [4] | max response [16] 0.762% | activation [5] -2.46% | activation [6] -1.23% | activation [7] -0.939% | max response [8] -0.004% | Potency [19] | max response [9] 1.38% | max response [10] 0.485% | Potency [11] | max response [17] 1.26%
-10.7%: max response [15]

CC(C)(C)C(O)C(Oc1ccc(-c2ccccc2)cc1)n1cncn1 (stereo unspecified)
inactive: Potency [1] | Potency [18] | Potency [2] | outcome [3] | Potency [4] | activation [5] 6.28% | activation [6] -1.06% | activation [7] 0.741% | max response [8] 1.37% | Potency [19] | max response [9] -1.48% | max response [10] -21.2% | Potency [11]

CCC/C(=N\OCC)C1=C(O)CC(CC(C)SCC)CC1=O (stereo unspecified)
-1.11%: max response [15]
-4.54%: max response [13]
inactive: Potency [20] | outcome [12] | Potency [18] | Potency [2] | outcome [3] | Potency [14] | Potency [4] | max response [16] -23% | activation [5] -6.84% | activation [6] 0.879% | activation [7] 1.24% | max response [8] 0.062% | Potency [19] | max response [9] -2.32% | max response [10] -13.8% | Potency [11] | max response [17] 0.0341%

O=[N+]([O-])c1ccc(Cl)c([N+](=O)[O-])c1
inactive: Potency [1] | outcome [12] | activation [7] -11.5% | max response [8] -3.79% | Potency [19] | Potency [11] | max response [17] -13.5%
active: Potency [9] 44.7 µM | Potency [10] 50.1 µM

O=[N+]([O-])Nc1nccn1Cc1ccc(Cl)nc1
inactive: Potency [1] | outcome [12] | Potency [18] | Potency [2] | Potency [14] | Potency [4] | max response [16] 5.37% | activation [5] -1.74% | activation [6] -1.97% | max response [8] -0.0433% | Potency [19] | max response [9] -10.2% | max response [10] -8% | Potency [11] | max response [17] -4.49%
-3.06%: max response [15]
-15.2%: max response [13]

Cc1[nH]c(=O)n(C(C)(C)C)c(=O)c1Cl
-0.982%: max response [13]
inactive: Potency [1] | Potency [18] | Potency [14] | activation [6] -0.578% | activation [7] 0.775% | max response [8] -1.56% | Potency [19] | max response [9] 0.82% | max response [10] -5.92% | Potency [11] | max response [17] 0.145%

COc1ccc(-c2ccccc2)cc1NNC(=O)OC(C)C
inactive: Potency [1] | Potency [18] | Potency [2] | outcome [3] | Potency [4] | activation [5] -1.18% | activation [6] -0.684% | max response [8] -0.526% | Potency [19] | max response [9] -7.29% | max response [10] -21.9% | Potency [11] | max response [17] -11.3%

Nc1cnn(-c2ccccc2)c(=O)c1Cl
-1.68%: max response [15]
inactive: Potency [20] | outcome [12] | Potency [18] | Potency [2] | outcome [3] | Potency [14] | Potency [4] | max response [16] -7.65% | activation [5] -0.0509% | activation [6] -0.283% | activation [7] 6.85% | max response [8] -1.54% | Potency [19] | max response [9] 11.3% | Potency [11] | max response [17] 4.89%
-6.12%: max response [13]
